# Laboratory results: publication PMC7862700, “An all-to-all approach to the identification of sequence-specific readers for epigenetic DNA modifications on cytosine”
# Experiments:
# Test in all cases: DAPPL (digital affinity profiling via proximity ligation, sequencing); 10 mM Tris-HCl pH 7.5, 50 mM NaCl, 1 mM DTT, 4% glycerol, room temperature, 30 min; GST-TFs on glutathione beads, 16-mer random dsDNA library, 0.1% formaldehyde crosslink after washing; high values mean tight binding
# FLI1 = target: T1, FLI1 (Homo sapiens, UniProt Q01543 1-452); details: protein: recombinant; tags: N-terminal GST; dsDNA, one strand shown
# T1 sequence: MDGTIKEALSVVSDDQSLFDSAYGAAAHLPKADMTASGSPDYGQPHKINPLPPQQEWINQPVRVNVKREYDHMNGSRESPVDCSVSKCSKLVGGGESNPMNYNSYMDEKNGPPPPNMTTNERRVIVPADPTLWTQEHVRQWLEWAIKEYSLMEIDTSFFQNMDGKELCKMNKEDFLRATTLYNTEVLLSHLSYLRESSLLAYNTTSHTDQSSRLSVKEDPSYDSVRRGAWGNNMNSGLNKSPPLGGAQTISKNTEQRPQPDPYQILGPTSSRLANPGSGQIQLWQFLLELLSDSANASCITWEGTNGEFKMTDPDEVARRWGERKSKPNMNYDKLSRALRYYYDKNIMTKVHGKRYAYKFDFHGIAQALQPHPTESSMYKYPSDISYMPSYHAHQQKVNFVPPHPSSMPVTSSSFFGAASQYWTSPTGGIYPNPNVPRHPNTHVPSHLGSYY
# Summary of the method: (§1)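 Human transcription factors were made in yeast as GST fusions, captured on glutathione beads and barcoded with DNA. With a tag-only sample included, the pool was incubated with 200 nmole of a random double-stranded 16-mer DNA library in Tris/NaCl/DTT/glycerol buffer at room temperature for 30 min, then crosslinked with 0.1% formaldehyde after washing, ligated by proximity, amplified and sequenced. For binding signal, each hexamer's read frequency for a factor is divided by its frequency for the tag-only sample.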
# ELK1 = target: T2, ELK1 (Homo sapiens, UniProt P19419 1-428); details: protein: recombinant; tags: N-terminal GST; dsDNA, one strand shown
# T2 sequence: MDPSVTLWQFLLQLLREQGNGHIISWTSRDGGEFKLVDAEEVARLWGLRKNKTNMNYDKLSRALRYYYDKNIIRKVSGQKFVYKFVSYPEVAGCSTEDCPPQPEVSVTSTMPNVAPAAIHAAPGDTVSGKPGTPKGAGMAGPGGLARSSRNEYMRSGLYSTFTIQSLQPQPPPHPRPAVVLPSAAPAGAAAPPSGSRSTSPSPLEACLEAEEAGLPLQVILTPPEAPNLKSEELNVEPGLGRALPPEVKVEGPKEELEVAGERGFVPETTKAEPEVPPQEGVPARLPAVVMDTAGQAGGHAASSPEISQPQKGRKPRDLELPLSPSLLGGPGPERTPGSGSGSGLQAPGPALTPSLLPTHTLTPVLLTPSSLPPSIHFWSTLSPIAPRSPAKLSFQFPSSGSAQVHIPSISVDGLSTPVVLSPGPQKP
# Summary of the method: as §1
# GABPA = target: T3, GABPA (Homo sapiens, UniProt Q06546 1-454); details: protein: recombinant; tags: N-terminal GST; dsDNA, one strand shown
# T3 sequence: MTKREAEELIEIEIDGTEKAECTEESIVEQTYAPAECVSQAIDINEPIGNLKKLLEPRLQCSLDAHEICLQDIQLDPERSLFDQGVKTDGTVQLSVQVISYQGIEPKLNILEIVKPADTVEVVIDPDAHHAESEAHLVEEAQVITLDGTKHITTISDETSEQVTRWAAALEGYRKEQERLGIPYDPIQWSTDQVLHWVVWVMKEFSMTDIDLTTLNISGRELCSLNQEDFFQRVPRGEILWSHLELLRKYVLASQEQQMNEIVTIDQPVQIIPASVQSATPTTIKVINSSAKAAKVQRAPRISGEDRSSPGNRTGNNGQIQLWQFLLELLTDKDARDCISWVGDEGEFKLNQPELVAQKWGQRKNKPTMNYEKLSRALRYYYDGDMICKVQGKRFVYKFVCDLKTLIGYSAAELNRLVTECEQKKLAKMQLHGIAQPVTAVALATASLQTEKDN
# Summary of the method: as §1
# ERG = target: T4, ERG (Homo sapiens, UniProt P11308 1-479); details: protein: recombinant; tags: N-terminal GST; dsDNA, one strand shown
# T4 sequence: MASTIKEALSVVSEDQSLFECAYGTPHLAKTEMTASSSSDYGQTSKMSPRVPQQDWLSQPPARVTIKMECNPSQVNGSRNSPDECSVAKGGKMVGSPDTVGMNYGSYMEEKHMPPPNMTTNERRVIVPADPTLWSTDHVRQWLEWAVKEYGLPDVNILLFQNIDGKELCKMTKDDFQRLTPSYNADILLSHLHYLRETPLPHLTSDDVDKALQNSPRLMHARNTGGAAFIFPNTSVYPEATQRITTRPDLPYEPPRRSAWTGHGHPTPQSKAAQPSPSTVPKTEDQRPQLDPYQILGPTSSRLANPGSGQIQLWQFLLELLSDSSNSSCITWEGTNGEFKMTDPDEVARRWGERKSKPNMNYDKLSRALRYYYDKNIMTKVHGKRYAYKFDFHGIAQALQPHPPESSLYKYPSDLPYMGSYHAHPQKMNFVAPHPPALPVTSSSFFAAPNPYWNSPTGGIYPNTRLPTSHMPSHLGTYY
# Summary of the method: as §1
# ELF1 = ELF1 (Homo sapiens, UniProt P32519 1-619); details: protein: recombinant; tags: N-terminal GST; dsDNA, one strand shown
# Chain of ELF1 (P32519 whole entry): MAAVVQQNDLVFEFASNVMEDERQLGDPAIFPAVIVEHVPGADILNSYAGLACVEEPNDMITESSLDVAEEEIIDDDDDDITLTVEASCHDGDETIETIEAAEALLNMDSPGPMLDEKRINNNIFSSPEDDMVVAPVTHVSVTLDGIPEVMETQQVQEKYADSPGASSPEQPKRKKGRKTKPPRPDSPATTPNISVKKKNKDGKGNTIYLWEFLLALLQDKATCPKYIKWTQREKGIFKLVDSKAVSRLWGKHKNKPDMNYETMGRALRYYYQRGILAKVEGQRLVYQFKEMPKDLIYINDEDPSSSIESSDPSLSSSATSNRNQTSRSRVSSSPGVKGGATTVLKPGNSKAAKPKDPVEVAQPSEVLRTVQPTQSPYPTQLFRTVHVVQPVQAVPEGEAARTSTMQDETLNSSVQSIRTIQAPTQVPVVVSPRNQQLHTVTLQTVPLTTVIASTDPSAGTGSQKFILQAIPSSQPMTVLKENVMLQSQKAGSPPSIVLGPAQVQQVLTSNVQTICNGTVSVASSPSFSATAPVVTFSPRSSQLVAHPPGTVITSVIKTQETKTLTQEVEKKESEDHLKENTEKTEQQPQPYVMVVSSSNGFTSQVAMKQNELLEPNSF
# Summary of the method: as §1
# EHF = target: T5, EHF (Homo sapiens, UniProt Q9NZC4 1-300); details: protein: recombinant; tags: N-terminal GST; dsDNA, one strand shown
# T5 sequence: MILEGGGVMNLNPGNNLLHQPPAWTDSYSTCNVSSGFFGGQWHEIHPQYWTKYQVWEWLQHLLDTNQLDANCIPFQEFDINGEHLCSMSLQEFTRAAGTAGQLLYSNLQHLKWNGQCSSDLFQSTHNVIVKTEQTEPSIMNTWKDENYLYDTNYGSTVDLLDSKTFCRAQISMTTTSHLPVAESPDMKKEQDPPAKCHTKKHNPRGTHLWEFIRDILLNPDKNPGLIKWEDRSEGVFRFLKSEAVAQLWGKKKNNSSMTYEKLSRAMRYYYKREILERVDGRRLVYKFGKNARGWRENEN
# Summary of the method: as §1
# SPIB = SPIB (Homo sapiens, UniProt Q01892 1-262); details: protein: recombinant; tags: N-terminal GST; dsDNA, one strand shown
# Chain of SPIB (Q01892 whole entry): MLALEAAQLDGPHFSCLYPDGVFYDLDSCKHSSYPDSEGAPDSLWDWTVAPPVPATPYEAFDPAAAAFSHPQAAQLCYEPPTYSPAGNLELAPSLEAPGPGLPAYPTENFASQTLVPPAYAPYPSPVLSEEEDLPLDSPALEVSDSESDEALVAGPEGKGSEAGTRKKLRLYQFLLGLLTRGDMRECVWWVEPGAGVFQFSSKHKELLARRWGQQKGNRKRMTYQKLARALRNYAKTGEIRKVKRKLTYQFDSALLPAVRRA
# Summary of the method: as §1
# ELK3 = target: T6, ELK3 (Homo sapiens, UniProt P41970 1-407); details: protein: recombinant; tags: N-terminal GST; dsDNA, one strand shown
# T6 sequence: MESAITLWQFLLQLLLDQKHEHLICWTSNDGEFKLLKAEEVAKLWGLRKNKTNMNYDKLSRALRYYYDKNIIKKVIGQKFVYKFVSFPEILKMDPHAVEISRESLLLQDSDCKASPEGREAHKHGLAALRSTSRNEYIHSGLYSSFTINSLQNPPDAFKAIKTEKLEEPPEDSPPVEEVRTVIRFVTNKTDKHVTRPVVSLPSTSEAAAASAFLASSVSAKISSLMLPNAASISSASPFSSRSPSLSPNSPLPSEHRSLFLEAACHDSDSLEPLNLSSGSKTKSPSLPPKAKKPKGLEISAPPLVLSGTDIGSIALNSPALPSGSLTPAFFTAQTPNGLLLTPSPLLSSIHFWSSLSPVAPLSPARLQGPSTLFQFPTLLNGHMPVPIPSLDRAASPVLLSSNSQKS
# Summary of the method: as §1
# FEV = target: T7, FEV (Homo sapiens, UniProt Q99581 1-238); details: protein: recombinant; tags: N-terminal GST; dsDNA, one strand shown
# T7 sequence: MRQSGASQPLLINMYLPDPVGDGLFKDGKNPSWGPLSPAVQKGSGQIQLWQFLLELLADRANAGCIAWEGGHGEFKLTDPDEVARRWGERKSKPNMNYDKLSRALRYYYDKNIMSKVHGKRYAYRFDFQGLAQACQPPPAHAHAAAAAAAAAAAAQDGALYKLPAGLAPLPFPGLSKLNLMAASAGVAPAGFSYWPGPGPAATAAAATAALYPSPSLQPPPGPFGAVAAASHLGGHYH
# Summary of the method: as §1
# ETV5 = ETV5 (Homo sapiens, UniProt P41161 1-510); details: protein: recombinant; tags: N-terminal GST; dsDNA, one strand shown
# Chain of ETV5 (P41161 whole entry): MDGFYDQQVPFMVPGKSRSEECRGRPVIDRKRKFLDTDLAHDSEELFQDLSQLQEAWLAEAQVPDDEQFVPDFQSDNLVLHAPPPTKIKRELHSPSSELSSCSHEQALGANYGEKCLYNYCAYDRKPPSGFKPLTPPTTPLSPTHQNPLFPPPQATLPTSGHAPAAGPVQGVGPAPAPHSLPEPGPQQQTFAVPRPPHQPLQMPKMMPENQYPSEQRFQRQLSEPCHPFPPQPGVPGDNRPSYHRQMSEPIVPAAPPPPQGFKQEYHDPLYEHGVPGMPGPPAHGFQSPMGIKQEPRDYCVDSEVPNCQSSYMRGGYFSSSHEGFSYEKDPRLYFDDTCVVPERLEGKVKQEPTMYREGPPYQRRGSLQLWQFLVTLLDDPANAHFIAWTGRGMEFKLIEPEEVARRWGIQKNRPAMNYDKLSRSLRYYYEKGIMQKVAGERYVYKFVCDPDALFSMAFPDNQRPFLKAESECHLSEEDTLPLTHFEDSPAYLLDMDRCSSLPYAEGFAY
# Summary of the method: as §1
# HSF1 = HSF1 (Homo sapiens, UniProt Q00613 1-529); details: protein: recombinant; tags: N-terminal GST; chain copies: 3; dsDNA, one strand shown
# Chain of HSF1 (Q00613 whole entry): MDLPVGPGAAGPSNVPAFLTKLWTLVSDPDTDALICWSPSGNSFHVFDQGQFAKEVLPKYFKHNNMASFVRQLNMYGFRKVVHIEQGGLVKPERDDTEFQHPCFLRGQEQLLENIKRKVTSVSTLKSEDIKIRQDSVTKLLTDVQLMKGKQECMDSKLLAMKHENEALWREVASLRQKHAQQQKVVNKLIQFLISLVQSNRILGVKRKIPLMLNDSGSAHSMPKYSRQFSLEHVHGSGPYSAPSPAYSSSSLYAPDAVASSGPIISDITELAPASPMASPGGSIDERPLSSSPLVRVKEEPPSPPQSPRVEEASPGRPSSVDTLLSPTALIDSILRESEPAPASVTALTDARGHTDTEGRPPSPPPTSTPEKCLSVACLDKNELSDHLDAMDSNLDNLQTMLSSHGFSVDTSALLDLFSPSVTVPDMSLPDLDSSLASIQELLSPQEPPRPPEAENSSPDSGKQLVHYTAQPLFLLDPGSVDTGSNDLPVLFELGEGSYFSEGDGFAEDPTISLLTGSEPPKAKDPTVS
# Summary of the method: as §1
# SPIC = target: T8, SPIC (Homo sapiens, UniProt Q8N5J4 1-248); details: protein: recombinant; tags: N-terminal GST; dsDNA, one strand shown
# T8 sequence: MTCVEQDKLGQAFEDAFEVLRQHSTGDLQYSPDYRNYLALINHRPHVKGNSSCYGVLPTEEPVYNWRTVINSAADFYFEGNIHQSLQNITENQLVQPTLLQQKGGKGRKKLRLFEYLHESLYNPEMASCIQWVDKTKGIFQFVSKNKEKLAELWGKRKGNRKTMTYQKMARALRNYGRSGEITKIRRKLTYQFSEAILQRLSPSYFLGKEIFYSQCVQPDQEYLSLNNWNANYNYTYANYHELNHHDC
# Summary of the method: as §1
# ELF4 = ELF4 (Homo sapiens, UniProt Q99607 1-663); details: protein: recombinant; tags: N-terminal GST; dsDNA, one strand shown
# Chain of ELF4 (Q99607 whole entry): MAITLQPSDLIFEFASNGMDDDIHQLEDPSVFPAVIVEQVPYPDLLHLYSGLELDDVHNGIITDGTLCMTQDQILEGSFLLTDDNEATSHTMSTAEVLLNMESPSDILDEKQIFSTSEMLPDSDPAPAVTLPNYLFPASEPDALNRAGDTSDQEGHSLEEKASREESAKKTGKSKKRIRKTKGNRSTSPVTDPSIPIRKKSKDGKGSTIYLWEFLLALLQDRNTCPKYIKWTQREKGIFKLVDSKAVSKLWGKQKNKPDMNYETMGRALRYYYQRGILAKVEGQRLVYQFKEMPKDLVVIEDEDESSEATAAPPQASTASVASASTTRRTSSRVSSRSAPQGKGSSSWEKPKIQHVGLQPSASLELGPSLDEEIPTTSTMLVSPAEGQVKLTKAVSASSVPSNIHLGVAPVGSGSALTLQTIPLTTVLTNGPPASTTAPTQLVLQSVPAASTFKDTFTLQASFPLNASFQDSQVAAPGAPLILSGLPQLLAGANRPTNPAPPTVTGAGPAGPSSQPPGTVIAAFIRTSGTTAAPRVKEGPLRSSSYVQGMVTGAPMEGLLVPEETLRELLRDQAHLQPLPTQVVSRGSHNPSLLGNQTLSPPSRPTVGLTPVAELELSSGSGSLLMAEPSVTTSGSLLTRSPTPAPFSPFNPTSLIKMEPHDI
# Summary of the method: as §1
# ELK4 = target: T9, ELK4 (Homo sapiens, UniProt P28324-2 1-405); details: protein: recombinant; tags: N-terminal GST; dsDNA, one strand shown
# T9 sequence: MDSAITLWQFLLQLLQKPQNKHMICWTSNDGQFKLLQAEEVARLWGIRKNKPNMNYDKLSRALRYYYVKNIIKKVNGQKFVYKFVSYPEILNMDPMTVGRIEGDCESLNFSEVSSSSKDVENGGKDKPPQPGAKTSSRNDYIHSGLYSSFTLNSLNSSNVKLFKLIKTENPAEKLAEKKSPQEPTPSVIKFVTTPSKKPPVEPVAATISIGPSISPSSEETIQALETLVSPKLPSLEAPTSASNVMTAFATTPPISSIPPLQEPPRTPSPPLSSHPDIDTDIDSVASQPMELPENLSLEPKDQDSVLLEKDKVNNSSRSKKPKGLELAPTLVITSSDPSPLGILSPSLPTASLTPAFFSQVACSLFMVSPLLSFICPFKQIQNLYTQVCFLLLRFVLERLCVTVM
# Summary of the method: as §1
# ETV2 = target: T10, ETV2 (Homo sapiens, UniProt O00321 1-342); details: protein: recombinant; tags: N-terminal GST; dsDNA, one strand shown
# T10 sequence: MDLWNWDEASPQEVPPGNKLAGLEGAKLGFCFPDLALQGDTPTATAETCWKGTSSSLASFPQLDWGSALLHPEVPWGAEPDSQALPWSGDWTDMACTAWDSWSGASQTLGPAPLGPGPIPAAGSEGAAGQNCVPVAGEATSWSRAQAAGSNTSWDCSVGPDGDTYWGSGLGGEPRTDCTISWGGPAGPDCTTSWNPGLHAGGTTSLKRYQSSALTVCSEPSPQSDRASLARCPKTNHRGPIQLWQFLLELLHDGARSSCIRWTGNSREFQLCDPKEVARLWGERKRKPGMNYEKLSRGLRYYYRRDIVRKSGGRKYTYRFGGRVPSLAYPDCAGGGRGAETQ
# Summary of the method: as §1
# ELF3 = target: T11, ELF3 (Homo sapiens, UniProt P78545 1-371); details: protein: recombinant; tags: N-terminal GST; dsDNA, one strand shown
# T11 sequence: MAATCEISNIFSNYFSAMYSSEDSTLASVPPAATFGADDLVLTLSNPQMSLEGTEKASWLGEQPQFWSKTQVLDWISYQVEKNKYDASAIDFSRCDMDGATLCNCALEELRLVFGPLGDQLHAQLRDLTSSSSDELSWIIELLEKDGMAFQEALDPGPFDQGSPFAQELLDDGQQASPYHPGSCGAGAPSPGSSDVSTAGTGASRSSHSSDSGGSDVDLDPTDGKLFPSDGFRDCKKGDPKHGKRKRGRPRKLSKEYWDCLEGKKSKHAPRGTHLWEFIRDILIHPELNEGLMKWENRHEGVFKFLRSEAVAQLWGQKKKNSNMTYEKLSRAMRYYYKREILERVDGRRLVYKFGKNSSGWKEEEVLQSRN
# Summary of the method: as §1
# CRX = CRX (Homo sapiens, UniProt O43186 1-299); details: protein: recombinant; tags: N-terminal GST; dsDNA, one strand shown
# Chain of CRX (O43186 whole entry): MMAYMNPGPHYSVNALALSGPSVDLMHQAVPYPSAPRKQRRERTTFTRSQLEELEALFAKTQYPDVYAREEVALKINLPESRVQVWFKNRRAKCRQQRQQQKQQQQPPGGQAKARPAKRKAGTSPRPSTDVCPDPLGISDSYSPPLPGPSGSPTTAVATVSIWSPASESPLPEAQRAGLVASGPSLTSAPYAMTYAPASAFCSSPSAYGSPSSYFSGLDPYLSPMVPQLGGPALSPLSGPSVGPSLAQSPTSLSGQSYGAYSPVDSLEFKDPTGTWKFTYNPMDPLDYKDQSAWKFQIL
# Summary of the method: as §1
# ETV1 = ETV1 (Homo sapiens, UniProt P50549 1-477); details: protein: recombinant; tags: N-terminal GST; dsDNA, one strand shown
# Chain of ETV1 (P50549 whole entry): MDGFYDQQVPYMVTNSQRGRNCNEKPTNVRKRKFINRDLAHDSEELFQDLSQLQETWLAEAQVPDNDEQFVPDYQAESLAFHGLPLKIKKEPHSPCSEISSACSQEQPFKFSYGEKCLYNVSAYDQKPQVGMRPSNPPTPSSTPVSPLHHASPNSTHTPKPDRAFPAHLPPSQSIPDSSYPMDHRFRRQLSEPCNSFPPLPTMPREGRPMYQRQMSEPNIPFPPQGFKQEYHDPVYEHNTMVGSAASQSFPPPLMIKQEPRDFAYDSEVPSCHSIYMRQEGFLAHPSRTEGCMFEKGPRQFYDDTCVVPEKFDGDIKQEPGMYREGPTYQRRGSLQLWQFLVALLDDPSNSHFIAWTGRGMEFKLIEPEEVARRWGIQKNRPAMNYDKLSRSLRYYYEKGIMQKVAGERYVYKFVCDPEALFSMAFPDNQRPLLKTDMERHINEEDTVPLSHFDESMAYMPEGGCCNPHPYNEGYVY
# Summary of the method: as §1
sequence,measurement,setting,value
CGAGCA,binding signal,FLI1,"1.17 fold enrichment (6-mer frequency, TF over GST control)"
same,binding signal,ELK1,"1.18 fold enrichment (6-mer frequency, TF over GST control)"
same,binding signal,GABPA,"1.18 fold enrichment (6-mer frequency, TF over GST control)"
same,binding signal,ERG,"1.13 fold enrichment (6-mer frequency, TF over GST control)"
same,binding signal,ELF1,"1.14 fold enrichment (6-mer frequency, TF over GST control)"
same,binding signal,EHF,"1.05 fold enrichment (6-mer frequency, TF over GST control)"
same,binding signal,SPIB,"1.16 fold enrichment (6-mer frequency, TF over GST control)"
same,binding signal,ELK3,"1.14 fold enrichment (6-mer frequency, TF over GST control)"
same,binding signal,FEV,"1.16 fold enrichment (6-mer frequency, TF over GST control)"
same,binding signal,ETV5,"1.1 fold enrichment (6-mer frequency, TF over GST control)"
same,binding signal,HSF1,"1.38 fold enrichment (6-mer frequency, TF over GST control)"
same,binding signal,SPIC,"1.1 fold enrichment (6-mer frequency, TF over GST control)"
same,binding signal,ELF4,"1.13 fold enrichment (6-mer frequency, TF over GST control)"
same,binding signal,ELK4,"1.17 fold enrichment (6-mer frequency, TF over GST control)"
same,binding signal,ETV2,"1.34 fold enrichment (6-mer frequency, TF over GST control)"
same,binding signal,ELF3,"1.29 fold enrichment (6-mer frequency, TF over GST control)"
same,binding signal,CRX,"1.04 fold enrichment (6-mer frequency, TF over GST control)"
same,binding signal,ETV1,"1.11 fold enrichment (6-mer frequency, TF over GST control)"
